These results are taken from paper PMC7862700, “An all-to-all approach to the identification of sequence-specific readers for epigenetic DNA modifications on cytosine”.

What all share (test): DAPPL (digital affinity profiling via proximity ligation, sequencing); 10 mM Tris-HCl pH 7.5, 50 mM NaCl, 1 mM DTT, 4% glycerol, room temperature, 30 min; GST-TFs on glutathione beads, 16-mer random dsDNA library, 0.1% formaldehyde crosslink after washing; high values mean tight binding
One assay addresses T1, FEV (Homo sapiens, UniProt Q99581 1-238).
T1 sequence: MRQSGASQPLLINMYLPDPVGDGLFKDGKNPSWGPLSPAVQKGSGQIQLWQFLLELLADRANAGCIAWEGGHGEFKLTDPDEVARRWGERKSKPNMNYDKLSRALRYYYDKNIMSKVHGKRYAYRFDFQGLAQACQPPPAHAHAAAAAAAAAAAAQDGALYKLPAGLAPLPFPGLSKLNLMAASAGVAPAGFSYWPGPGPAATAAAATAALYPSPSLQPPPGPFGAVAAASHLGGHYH
The following applies: protein: recombinant; tags: N-terminal GST; dsDNA, one strand shown. An outline of the steps:
(§1)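 Binding signal is each hexamer's read frequency for a factor divided by its frequency in the tag-only sample. The factors were GST-fused human transcription factors from yeast, captured on glutathione beads, DNA-barcoded and pooled with that sample. Pools were incubated with 200 nmole of a random double-stranded 16-mer DNA library in Tris/NaCl/DTT/glycerol buffer at room temperature for 30 min, then washed, crosslinked with 0.1% formaldehyde, proximity-ligated with BsaI/T4 ligase (1 h, 37 °C), PCR-amplified and sequenced on an Illumina NextSeq500.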

Another assay has as its target ETV5 (Homo sapiens, UniProt P41161 1-510). To be noted: protein: recombinant; tags: N-terminal GST; dsDNA, one strand shown. An outline of the steps: as §1
A further assay addresses HSF1 (Homo sapiens, UniProt Q00613 1-529). The following applies: protein: recombinant; tags: N-terminal GST; chain copies: 3; dsDNA, one strand shown. An outline of the steps:
as §1

A further assay has as its target T2, SPIC (Homo sapiens, UniProt Q8N5J4 1-248).
T2 sequence: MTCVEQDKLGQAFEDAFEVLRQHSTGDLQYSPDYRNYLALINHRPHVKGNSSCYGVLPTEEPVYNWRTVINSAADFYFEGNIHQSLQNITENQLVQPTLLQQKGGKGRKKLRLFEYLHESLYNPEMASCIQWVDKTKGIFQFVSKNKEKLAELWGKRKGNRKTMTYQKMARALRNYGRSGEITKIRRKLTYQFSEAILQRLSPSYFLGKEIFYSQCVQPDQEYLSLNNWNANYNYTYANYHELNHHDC
To be noted: protein: recombinant; tags: N-terminal GST; dsDNA, one strand shown. An outline of the steps: as §1

A further assay addresses ELF4 (Homo sapiens, UniProt Q99607 1-663). The following applies: protein: recombinant; tags: N-terminal GST; dsDNA, one strand shown. An outline of the steps:
as §1

A further assay concerns the target T3, ELK4 (Homo sapiens, UniProt P28324-2 1-405).
T3 sequence: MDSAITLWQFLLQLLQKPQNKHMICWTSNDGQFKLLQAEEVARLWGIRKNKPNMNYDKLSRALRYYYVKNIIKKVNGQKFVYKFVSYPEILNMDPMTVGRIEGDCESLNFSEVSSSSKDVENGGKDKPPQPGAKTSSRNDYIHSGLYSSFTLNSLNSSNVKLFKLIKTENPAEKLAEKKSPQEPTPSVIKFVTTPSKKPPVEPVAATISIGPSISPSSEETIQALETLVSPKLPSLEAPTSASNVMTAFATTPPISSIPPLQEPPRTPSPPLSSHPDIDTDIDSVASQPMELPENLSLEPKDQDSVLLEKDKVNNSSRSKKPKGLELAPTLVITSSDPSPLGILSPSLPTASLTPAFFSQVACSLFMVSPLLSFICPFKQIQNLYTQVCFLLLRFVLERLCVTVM
The following applies: protein: recombinant; tags: N-terminal GST; dsDNA, one strand shown. An outline of the steps: as §1

A further assay has as its target T4, ETV2 (Homo sapiens, UniProt O00321 1-342).
T4 sequence: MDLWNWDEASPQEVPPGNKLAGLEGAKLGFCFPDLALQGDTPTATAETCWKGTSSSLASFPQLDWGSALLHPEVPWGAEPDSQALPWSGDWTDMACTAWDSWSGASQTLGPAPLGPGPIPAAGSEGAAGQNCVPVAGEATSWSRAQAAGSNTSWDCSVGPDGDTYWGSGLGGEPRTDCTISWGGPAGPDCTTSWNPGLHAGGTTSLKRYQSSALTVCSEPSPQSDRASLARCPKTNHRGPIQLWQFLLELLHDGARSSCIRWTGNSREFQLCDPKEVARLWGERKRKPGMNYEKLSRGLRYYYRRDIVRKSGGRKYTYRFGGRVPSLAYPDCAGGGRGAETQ
To be noted: protein: recombinant; tags: N-terminal GST; dsDNA, one strand shown. An outline of the steps:
as §1

For the next assay, the target named is T5, ELF3 (Homo sapiens, UniProt P78545 1-371).
T5 sequence: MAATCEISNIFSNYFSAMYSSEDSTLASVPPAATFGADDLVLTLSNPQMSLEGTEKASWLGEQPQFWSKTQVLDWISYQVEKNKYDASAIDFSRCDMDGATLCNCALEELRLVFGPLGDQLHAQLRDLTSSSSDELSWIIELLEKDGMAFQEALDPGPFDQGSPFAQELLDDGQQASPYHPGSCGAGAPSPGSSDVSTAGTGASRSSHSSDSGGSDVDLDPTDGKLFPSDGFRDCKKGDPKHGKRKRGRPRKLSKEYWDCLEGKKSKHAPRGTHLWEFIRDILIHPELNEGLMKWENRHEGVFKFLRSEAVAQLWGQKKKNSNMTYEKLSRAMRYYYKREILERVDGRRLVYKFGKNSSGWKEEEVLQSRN
To be noted: protein: recombinant; tags: N-terminal GST; dsDNA, one strand shown. An outline of the steps: as §1

For another assay, the target named is CRX (Homo sapiens, UniProt O43186 1-299). To be noted: protein: recombinant; tags: N-terminal GST; dsDNA, one strand shown. An outline of the steps: as §1
The next assay deals with ETV1 (Homo sapiens, UniProt P50549 1-477). The following applies: protein: recombinant; tags: N-terminal GST; dsDNA, one strand shown. An outline of the steps: as §1
The target of another assay is T6, ERF (Homo sapiens, UniProt P50548 1-548).
T6 sequence: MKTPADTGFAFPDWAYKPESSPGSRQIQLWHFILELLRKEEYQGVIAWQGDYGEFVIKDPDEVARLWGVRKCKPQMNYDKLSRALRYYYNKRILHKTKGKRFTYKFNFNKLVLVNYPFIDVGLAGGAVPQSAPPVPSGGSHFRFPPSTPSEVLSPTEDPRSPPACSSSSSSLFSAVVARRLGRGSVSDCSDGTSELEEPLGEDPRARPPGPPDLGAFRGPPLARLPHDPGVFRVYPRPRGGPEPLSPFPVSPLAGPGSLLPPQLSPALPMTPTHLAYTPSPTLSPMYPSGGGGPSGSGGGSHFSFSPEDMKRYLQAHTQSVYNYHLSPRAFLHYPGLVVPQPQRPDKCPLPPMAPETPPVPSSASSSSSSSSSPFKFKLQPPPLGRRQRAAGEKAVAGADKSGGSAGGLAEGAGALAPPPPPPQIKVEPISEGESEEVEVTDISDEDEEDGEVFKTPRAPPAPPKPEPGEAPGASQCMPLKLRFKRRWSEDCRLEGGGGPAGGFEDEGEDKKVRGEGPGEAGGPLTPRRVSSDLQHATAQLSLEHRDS
To be noted: protein: recombinant; tags: N-terminal GST; dsDNA, one strand shown. An outline of the steps:
as §1

For the next assay, the target named is T7, ETV3L (Homo sapiens, UniProt Q6ZN32 1-361).
T7 sequence: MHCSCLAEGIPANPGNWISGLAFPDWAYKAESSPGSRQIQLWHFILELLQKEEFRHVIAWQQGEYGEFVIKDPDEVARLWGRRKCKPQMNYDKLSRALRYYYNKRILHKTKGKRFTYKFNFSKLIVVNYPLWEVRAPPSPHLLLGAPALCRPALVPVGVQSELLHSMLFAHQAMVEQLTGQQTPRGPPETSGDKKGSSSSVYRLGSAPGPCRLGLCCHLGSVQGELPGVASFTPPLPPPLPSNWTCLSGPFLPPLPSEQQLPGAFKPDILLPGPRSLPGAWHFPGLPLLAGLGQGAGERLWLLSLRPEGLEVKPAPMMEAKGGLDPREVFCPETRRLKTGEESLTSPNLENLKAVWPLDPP
To be noted: protein: recombinant; tags: N-terminal GST; dsDNA, one strand shown. An outline of the steps: as §1

A further assay has as its target T8, ETS2 (Homo sapiens, UniProt P15036 1-469).
T8 sequence: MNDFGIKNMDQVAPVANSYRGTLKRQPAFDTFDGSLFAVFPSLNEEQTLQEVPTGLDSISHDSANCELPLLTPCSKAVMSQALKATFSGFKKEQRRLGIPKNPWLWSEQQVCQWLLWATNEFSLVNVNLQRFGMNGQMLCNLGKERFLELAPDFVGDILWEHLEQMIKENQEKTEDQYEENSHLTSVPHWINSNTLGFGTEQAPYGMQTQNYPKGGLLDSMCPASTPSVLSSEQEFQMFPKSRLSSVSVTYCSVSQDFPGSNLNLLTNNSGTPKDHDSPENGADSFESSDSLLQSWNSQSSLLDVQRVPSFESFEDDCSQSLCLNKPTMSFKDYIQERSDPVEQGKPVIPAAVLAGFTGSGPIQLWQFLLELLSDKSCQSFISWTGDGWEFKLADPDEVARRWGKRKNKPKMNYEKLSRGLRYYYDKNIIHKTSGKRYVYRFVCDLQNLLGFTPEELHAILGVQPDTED
The following applies: protein: recombinant; tags: N-terminal GST; dsDNA, one strand shown. An outline of the steps: as §1

For another assay, the target named is T9, SPDEF (Homo sapiens, UniProt O95238 1-335).
T9 sequence: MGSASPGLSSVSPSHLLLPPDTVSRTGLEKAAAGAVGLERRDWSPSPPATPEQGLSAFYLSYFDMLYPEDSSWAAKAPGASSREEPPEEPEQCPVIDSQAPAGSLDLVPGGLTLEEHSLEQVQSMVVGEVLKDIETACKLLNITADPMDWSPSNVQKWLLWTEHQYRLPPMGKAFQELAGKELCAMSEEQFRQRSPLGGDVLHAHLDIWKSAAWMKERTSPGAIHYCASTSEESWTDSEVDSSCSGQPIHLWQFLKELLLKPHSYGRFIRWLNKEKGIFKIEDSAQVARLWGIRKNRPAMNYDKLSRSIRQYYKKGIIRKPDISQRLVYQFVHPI
The following applies: protein: recombinant; tags: N-terminal GST; dsDNA, one strand shown. An outline of the steps: as §1

In another assay the target is T10, ETV7 (Homo sapiens, UniProt Q9Y603 1-341).
T10 sequence: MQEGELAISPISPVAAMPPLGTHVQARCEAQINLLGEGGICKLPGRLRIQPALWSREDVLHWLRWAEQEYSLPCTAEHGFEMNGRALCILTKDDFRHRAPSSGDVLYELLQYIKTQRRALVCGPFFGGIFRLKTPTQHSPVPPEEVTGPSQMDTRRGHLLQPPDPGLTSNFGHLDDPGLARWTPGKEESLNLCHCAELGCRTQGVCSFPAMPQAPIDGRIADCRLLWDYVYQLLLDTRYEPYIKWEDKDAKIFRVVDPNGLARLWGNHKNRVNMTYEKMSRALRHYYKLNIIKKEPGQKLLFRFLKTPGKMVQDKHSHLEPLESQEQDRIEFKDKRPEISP
The following applies: protein: recombinant; tags: N-terminal GST; dsDNA, one strand shown. An outline of the steps: as §1

In a further assay the target is T11, ELF5 (Homo sapiens, UniProt Q9UKW6-2 1-255).
T11 sequence: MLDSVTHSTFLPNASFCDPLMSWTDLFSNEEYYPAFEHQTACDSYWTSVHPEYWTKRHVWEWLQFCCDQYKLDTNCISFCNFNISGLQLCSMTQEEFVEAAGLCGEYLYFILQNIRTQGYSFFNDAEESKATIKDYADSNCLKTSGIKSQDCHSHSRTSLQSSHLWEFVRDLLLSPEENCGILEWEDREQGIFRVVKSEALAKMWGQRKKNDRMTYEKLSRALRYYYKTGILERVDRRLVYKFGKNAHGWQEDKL
The following applies: protein: recombinant; tags: N-terminal GST; dsDNA, one strand shown. An outline of the steps:
as §1

Another assay has as its target T12, ETV3 (Homo sapiens, UniProt P41162-2 1-143).
T12 sequence: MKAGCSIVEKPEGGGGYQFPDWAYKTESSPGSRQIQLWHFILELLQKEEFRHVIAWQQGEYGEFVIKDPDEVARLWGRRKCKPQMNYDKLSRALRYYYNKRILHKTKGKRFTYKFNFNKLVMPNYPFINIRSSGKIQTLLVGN
The following applies: protein: recombinant; tags: N-terminal GST; dsDNA, one strand shown. An outline of the steps:
as §1

Another assay concerns the target ETV6 (Homo sapiens, UniProt P41212 1-452). The following applies: protein: recombinant; tags: N-terminal GST; dsDNA, one strand shown. An outline of the steps:
as §1

Chain of ETV5 (P41161 whole entry): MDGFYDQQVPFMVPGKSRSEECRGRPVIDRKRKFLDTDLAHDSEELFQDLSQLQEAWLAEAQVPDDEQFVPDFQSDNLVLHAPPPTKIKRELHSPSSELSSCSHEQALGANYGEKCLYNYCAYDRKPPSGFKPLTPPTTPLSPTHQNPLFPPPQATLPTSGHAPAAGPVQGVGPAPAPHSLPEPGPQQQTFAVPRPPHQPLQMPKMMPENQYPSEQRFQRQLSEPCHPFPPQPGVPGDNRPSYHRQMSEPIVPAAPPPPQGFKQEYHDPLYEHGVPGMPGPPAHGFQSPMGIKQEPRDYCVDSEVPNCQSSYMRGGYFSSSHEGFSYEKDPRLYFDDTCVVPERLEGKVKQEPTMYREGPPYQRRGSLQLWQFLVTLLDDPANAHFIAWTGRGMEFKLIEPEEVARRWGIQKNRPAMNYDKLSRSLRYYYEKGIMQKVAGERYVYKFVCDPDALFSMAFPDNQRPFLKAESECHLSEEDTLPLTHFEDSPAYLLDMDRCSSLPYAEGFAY
Chain of ELF4 (Q99607 whole entry): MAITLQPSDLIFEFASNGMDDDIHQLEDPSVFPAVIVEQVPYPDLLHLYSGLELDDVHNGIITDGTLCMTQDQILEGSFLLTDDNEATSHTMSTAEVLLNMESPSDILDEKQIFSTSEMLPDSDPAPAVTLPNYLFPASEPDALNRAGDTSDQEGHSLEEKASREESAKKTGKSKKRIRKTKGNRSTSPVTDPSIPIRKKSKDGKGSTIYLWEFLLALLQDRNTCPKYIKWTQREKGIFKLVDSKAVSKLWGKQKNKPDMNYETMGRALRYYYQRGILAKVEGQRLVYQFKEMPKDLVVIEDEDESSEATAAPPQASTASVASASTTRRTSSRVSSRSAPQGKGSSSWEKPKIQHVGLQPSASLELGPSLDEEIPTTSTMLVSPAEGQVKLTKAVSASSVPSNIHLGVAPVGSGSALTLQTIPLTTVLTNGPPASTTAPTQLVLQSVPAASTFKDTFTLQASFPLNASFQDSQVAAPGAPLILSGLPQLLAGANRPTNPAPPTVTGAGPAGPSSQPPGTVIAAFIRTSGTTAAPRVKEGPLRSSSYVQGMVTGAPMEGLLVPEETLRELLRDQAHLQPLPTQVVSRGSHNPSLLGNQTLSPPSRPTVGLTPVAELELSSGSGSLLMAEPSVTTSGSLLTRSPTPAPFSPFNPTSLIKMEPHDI
Chain of CRX (O43186 whole entry): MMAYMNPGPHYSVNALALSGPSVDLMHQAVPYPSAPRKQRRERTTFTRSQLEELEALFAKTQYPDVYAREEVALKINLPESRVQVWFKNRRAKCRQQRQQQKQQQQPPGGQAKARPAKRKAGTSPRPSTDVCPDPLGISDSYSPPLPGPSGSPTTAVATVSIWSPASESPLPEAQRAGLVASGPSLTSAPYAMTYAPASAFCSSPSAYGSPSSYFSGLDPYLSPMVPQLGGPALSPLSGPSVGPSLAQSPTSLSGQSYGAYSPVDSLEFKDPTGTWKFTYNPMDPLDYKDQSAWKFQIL
Chain of ETV6 (P41212 whole entry): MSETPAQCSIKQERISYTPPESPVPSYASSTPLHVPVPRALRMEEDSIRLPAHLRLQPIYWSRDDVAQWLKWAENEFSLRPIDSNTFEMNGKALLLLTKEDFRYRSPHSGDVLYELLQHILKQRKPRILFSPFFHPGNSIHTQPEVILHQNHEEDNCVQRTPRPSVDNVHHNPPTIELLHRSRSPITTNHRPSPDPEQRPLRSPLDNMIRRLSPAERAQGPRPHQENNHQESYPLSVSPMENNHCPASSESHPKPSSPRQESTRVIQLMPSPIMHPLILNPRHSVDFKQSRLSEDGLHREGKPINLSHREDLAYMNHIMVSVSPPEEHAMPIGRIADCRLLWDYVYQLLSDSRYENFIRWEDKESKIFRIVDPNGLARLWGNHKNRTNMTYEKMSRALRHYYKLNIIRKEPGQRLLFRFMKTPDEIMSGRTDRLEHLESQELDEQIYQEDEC
Chain of HSF1 (Q00613 whole entry): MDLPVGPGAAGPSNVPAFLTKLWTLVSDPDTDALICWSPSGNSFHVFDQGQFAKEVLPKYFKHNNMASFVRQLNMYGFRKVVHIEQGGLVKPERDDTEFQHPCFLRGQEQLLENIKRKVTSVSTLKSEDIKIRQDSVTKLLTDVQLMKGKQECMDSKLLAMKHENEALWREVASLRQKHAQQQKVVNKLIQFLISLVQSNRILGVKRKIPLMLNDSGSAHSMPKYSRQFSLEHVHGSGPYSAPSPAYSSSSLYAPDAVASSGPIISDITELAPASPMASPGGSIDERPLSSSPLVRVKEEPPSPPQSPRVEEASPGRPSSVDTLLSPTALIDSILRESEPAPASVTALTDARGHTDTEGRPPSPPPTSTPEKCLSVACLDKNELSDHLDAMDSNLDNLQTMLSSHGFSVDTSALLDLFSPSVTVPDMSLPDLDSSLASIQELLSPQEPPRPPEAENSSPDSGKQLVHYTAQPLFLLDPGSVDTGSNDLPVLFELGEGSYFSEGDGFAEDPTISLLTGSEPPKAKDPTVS
Chain of ETV1 (P50549 whole entry): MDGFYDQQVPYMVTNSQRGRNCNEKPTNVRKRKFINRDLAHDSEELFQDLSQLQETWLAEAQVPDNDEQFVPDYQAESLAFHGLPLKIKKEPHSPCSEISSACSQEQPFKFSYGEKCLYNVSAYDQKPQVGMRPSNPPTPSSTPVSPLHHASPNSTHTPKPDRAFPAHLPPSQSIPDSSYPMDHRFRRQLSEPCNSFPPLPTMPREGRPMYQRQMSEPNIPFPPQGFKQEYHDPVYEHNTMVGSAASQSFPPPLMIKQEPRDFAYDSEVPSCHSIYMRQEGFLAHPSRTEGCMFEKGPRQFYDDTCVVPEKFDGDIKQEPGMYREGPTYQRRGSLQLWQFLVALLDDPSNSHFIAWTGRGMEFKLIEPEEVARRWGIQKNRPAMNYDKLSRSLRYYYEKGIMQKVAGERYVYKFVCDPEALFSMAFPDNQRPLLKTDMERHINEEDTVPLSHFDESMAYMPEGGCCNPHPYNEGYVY

For TTGGTG, the binding signal with FEV was 1.22 fold enrichment (6-mer frequency, TF over GST control); with ETV5, 1.32 fold enrichment (6-mer frequency, TF over GST control); in the assay with HSF1, 1.18 fold enrichment (6-mer frequency, TF over GST control); in the assay with SPIC, 1.32 fold enrichment (6-mer frequency, TF over GST control); in the assay with ELF4, 1.3 fold enrichment (6-mer frequency, TF over GST control); with ELK4, 1.44 fold enrichment (6-mer frequency, TF over GST control). Moreover, the binding signal in the assay with ETV2 was 1.52 fold enrichment (6-mer frequency, TF over GST control); with ELF3, 1.3 fold enrichment (6-mer frequency, TF over GST control); with CRX, 1.28 fold enrichment (6-mer frequency, TF over GST control); with ETV1, 1.41 fold enrichment (6-mer frequency, TF over GST control); with ERF, 1.28 fold enrichment (6-mer frequency, TF over GST control); in the assay with ETV3L it was 1.25 fold enrichment (6-mer frequency, TF over GST control). Also, the binding signal is 1.32 fold enrichment (6-mer frequency, TF over GST control) in the assay with ETS2; 1.33 fold enrichment (6-mer frequency, TF over GST control) in the assay with SPDEF; 1.15 fold enrichment (6-mer frequency, TF over GST control) with ETV7; 1.27 fold enrichment (6-mer frequency, TF over GST control) in the assay with ELF5; 1.32 fold enrichment (6-mer frequency, TF over GST control) with ETV3; 1.18 fold enrichment (6-mer frequency, TF over GST control) with ETV6.
